Here are results for 23 compounds from PubChem BioAssay (EPA / NIEHS).

Experiment [1] concerns the target Cellular tumor antigen p53 (Homo sapiens) (UniProt P04637). The experiment in a line: TOX21_p53_BLA_p2_ratio: Tox21 HCT-116 p53 Agonism Beta-lactamase Assay, Ratio, Phase 2 (AID 2283592). The procedure, abridged: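 Cleaved-to-uncleaved substrate ratio (460 vs 530 nm) measured in HCT116 cells with an inducible beta-lactamase reporter linked to p53 activity. Compounds incubated 16 h at 37C before 2 h room-temperature CCF4-AM loading.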

Experiment [2] in a line: TOX21_p53_BLA_p3_viability: Viability Assessment in the Tox21 HCT-116 p53 Agonism Beta-lactamase Assay, Phase 3 (AID 2283593).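 Also: cells exposed to compound for 16 h before reading.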 In a few lines: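 HCT-116 cells (4000/well) rested 5 h at 37C, then got DMSO compounds by pin tool (217-fold dilution) for 16 h at 37C, 5% CO2. After the bla read, CellTiter-Glo was added and luminescence read at 30 min, room temperature.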
Experiment [3] addresses Cellular tumor antigen p53 (Homo sapiens) (UniProt P04637). The experiment can be described thus: TOX21_p53_BLA_p3_ratio: Tox21 HCT-116 p53 Agonism Beta-lactamase Assay, Ratio, Phase 3 (AID 2283596). The procedure, abridged:
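Cells were seeded at 4000/well, rested 5 h at 37C, then dosed with DMSO compound solutions (217-fold dilution) for 16 h. CCF4-AM substrate was loaded for 2 h at room temperature, and the 460/530 nm emission ratio was fitted for gain of signal versus DMSO.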

A short description of experiment [4]: TOX21_p53_BLA_p4_viability: Viability Assessment in the Tox21 HCT-116 p53 Agonism Beta-lactamase Assay, Phase 4 (AID 2283597).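 Also: hits lower the luminescence signal meaning cytotoxicity.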 The procedure, abridged:
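Viability is taken as cellular ATP: after 16 h compound exposure of HCT116 cells and a 2 h room-temperature CCF4-AM substrate step, CellTiter-Glo reagent is added and luminescence is measured 30 min later.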

Experiment [5] in a line: TOX21_p53_BLA_p5_viability: Viability Assessment in the Tox21 HCT-116 p53 Agonism Beta-lactamase Assay, Phase 5 (AID 2283600). In a few lines:
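Viability is taken from cellular ATP content, measured by luciferase luminescence in the same wells after the beta-lactamase ratio read. Cells are seeded at 4000 per well and exposed to DMSO-dissolved compounds, diluted 217-fold, for 16 h.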

For experiment [6], the target named is Cellular tumor antigen p53 (Homo sapiens) (UniProt P04637). The experiment in a line: TOX21_p53_BLA_p4_ratio: Tox21 HCT-116 p53 Agonism Beta-lactamase Assay, Ratio, Phase 4 (AID 2283601). In a few lines:
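HCT116 cells carrying an inducible beta-lactamase reporter were plated at 4000 cells/well, rested 5 h, then exposed to compounds in DMSO (217-fold dilution) for 16 h at 37C. CCF4-AM substrate was loaded 2 h at room temperature; 460/530 nm emission ratio scored gain-of-signal versus DMSO.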

Experiment [7] has the same target. The experiment can be described thus: TOX21_p53_BLA_p5_ratio: Tox21 HCT-116 p53 Agonism Beta-lactamase Assay, Ratio, Phase 5 (AID 2283599). The procedure, abridged: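 HCT-116 cells carrying a p53-inducible beta-lactamase reporter were seeded at 4000 cells/well and dosed after 5 h with compound in DMSO (217-fold dilution). After 16 h at 37C, CCF4-AM substrate was added for 2 h, and the 460/530 nm emission ratio was scored as gain-of-signal versus DMSO.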

The structures appear in SMILES notation. Results filed as inconclusive are left out. Active and inactive are the calls of the source. The calls were made as follows: active = hit-call score of the fitted dose curve at least 0.9, where 1 is the maximum; inconclusive = response in the unintended direction; inactive = score below 0.9.

Chain of Cellular tumor antigen p53 (Homo sapiens) (P04637 whole entry, looked up): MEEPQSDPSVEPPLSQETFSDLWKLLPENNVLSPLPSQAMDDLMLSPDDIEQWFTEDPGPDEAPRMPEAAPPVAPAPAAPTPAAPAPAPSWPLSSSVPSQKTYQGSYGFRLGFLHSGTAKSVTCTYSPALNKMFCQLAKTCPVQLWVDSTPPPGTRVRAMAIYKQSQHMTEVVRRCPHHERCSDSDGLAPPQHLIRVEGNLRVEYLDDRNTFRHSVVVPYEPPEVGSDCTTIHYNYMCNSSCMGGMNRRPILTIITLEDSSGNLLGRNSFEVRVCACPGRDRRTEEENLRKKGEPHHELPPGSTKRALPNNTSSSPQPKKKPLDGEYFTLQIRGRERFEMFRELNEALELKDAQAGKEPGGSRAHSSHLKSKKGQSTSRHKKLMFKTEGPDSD

As for `NCCCNCCSP(=O)(O)O`, the result in experiment [1], in experiment [2], in experiment [3], in experiment [4], in experiment [5] and in experiment [6] was inactive.

Take `CO[Si](CCCNCCC[Si](OC)(OC)OC)(OC)OC`: the outcome in experiment [1], in experiment [2], in experiment [3], in experiment [4], in experiment [5] and in experiment [6] was inactive.

The term AC50 denotes the concentration at which the activity in the assay is half-maximal. As for `Nc1ccccc1O`, the AC50 in experiment [1] is 41 µM (active); in experiment [3] it was 39.2 µM (active); in experiment [4], 75.4 µM (active); in experiment [7], 32.1 µM (active); in experiment [6], 35.2 µM (active). Further, the compound was called inactive in experiment [2].

Consider `O=C(O)P(=O)(O)O`, for which the outcome in experiment [1], in experiment [2], in experiment [3], in experiment [4], in experiment [7] and in experiment [6] was inactive.

On to `COC(=O)CCc1ccc(OCC(O)CNC(C)C)cc1` (stereo unspecified), for which the outcome in experiment [1], in experiment [2], in experiment [3], in experiment [4] and in experiment [5] was inactive.

As to `O=C(NCCO[N+](=O)[O-])c1cccnc1`, the result in experiment [1], in experiment [2], in experiment [3], in experiment [4], in experiment [5] and in experiment [6] was inactive.

In the case of `CC(C)=C1CC[C@@H](C)CC1=O`, the result in experiment [1], in experiment [2], in experiment [3], in experiment [4], in experiment [7] and in experiment [6] was inactive.

As for `CCCC(CC)CCCCCCCN` (stereo unspecified), the outcome in experiment [1], in experiment [4], in experiment [5] and in experiment [6] was inactive. Also, the AC50 in experiment [2] is 81 µM (active); in experiment [3], 79.2 µM (active).

As to `O=P(O)(O)OP(=O)(O)O`, the outcome in experiment [1], in experiment [2], in experiment [3], in experiment [4], in experiment [5] and in experiment [6] was inactive.

For the compound `Cc1cccc2c1cc1ccc3cccc4ccc2c1c34`, the half-maximal activity concentration (AC50) in experiment [1] was 0.801 µM (active); in experiment [3] it was 2.77 µM (active); in experiment [7], 2.33 µM (active); in experiment [6], 0.44 µM (active). The compound was classed as inactive in experiment [2] and in experiment [4].

With `O=P(O)(O)OC(Cn1cncn1)(Cn1cncn1)c1ccc(F)cc1F`, the outcome in experiment [1], in experiment [2], in experiment [3], in experiment [7] and in experiment [5] was inactive.

For the compound `O=C(O)/C=C/c1ccc(Cn2ccnc2)cc1`, the result in experiment [1], in experiment [2], in experiment [3], in experiment [7], in experiment [5] and in experiment [6] was inactive.

As for `O=C1CC2(CCCC2)CC(=O)N1CCNCC1COc2ccccc2O1` (stereo unspecified), the outcome in experiment [1], in experiment [2], in experiment [3], in experiment [7], in experiment [5] and in experiment [6] was inactive.

Turning to `NCC(=O)O`, the outcome in experiment [1], in experiment [2], in experiment [3], in experiment [7] and in experiment [5] was inactive.

`CCOc1cc(CC(=O)N[C@@H](CC(C)C)c2ccccc2N2CCCCC2)ccc1C(=O)O`: the outcome in experiment [1], in experiment [2], in experiment [3], in experiment [4] and in experiment [6] was inactive.

With `COc1ccccc1OC(=O)Oc1ccccc1OC`, the outcome in experiment [1], in experiment [2], in experiment [3], in experiment [4] and in experiment [6] was inactive.

`O=C[C@H](O)[C@@H](O)[C@@H](O)[C@H](O)CO`: the outcome in experiment [1], in experiment [2], in experiment [3], in experiment [4], in experiment [5] and in experiment [6] was inactive.

Regarding `Oc1cn2c(n1)Nc1ccc(Cl)c(Cl)c1C2`, the outcome in experiment [1], in experiment [2], in experiment [3], in experiment [7], in experiment [5] and in experiment [6] was inactive.

Turning to `O=C(Nc1ccc(/C=C/c2ccc(NC(=O)c3cc(S(=O)(=O)O)c4cccnc4c3O)cc2S(=O)(=O)O)c(S(=O)(=O)O)c1)c1cc(S(=O)(=O)O)c2cccnc2c1O`, the outcome in experiment [1], in experiment [2], in experiment [3], in experiment [7], in experiment [5] and in experiment [6] was inactive.

Regarding `CC(=O)Oc1c(C)cc(OCC(O)CNC(C)C)c(C)c1C` (stereo unspecified), the result in experiment [1], in experiment [2], in experiment [3], in experiment [4] and in experiment [6] was inactive.

As for `C[C@@H](O)[C@H]1C(=O)N2C(C(=O)[O-])=C(SC3Cn4cnc[n+]4C3)[C@H](C)[C@H]12` (stereo partly specified), the outcome in experiment [1], in experiment [2], in experiment [3], in experiment [7] and in experiment [5] was inactive.

Consider `Nc1ncnc2c1ncn2[C@@H]1O[C@H](CO)[C@@H](O)[C@H]1O`, for which the outcome in experiment [1], in experiment [2], in experiment [3], in experiment [7], in experiment [5] and in experiment [6] was inactive.

In the case of `CCCCC(O)c1ccccc1` (stereo unspecified), the outcome in experiment [1], in experiment [3], in experiment [4], in experiment [5] and in experiment [6] was inactive. The AC50 in experiment [2] was 30.6 µM (active).
